Test results published in PubChem BioAssay AID624330 (Southern Research Specialized Biocontainment Screening …, 2012).
Among all 340,000 compounds or so, about 2,100 (0.62%) were called active.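 Rule for the calls: active = first-screen hits whose inhibition reached a set limit at any dose in the follow-up dose series; inconclusive = inhibition above the set first-screen limit but never retested; inactive = the rest.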 The list is a sample of the results. Measured potencies and affinities stand elsewhere.

molecular target: Rac GTPase-activating protein 1 (Homo sapiens) (UniProt Q9H0H5); assay: MgcRacGAP GTPase-activating activity inhibitors, confirmation, biochemical, ADP Hunter fluorescence, primary and confirmatory (AID 624330); settings: MgcRacGAP-stimulated Rac1 GTP hydrolysis, at 30 µM, hits give high values, GST-tagged Rac1 F28L mutant substrate;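 note: fluorescence reports GDP produced by GAP-driven GTP hydrolysis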
Sequence (Q9H0H5 whole entry, looked up): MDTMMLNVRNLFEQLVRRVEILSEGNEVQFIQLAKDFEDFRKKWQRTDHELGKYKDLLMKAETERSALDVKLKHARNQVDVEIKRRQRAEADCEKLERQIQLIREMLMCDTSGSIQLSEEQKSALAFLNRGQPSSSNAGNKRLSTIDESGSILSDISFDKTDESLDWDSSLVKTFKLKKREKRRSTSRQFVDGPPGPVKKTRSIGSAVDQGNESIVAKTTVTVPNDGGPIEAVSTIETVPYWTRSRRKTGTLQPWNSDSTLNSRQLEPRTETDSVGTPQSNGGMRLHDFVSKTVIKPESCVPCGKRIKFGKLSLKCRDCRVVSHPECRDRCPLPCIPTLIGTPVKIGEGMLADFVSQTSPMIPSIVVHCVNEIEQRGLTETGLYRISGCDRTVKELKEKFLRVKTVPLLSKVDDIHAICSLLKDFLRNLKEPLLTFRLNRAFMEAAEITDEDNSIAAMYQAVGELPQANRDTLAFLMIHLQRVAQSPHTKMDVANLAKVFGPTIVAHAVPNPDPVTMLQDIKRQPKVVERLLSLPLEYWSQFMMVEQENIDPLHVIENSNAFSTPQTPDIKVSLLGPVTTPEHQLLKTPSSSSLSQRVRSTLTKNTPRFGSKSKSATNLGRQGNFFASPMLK

inhibition, inactive:
COc1ccc(OC)c(C(=O)COC(=O)c2ccc(C)o2)c1 13%
Cc1ccc2c(c1)C1CC(C)(O2)N(c2cccc(C(=O)NC3CCN(Cc4ccccc4)CC3)c2)C(=O)N1 (stereo not given) 3.74%
O=C(CSc1ncnc2sc3c(c12)CCCC3)NC1CCS(=O)(=O)C1 (stereo not given) 12.7%
CCN(CC(=O)Nc1ccc(S(=O)(=O)N2CCCC2)cc1)Cc1ccccc1 1.79%
Cc1ccc(C)c(-n2cc(CNCCc3cnccn3)c(-c3ccccc3)n2)c1 12.1%
Cc1cc(OC(C)C(=O)NCc2ccccn2)c2c(C)cc(=O)oc2c1 (stereo not given) 0.55%
CC(=O)Nc1cccc2ccc(O)cc12 -6.95%
CC(=O)Nc1ccc2ccc3cccc4ccc1c2c34 6.5%
Fc1ccc(-c2ncc3ccccn23)cc1 -4.81%
COc1ccc(-c2ncc3ccccn23)cc1 14.9%
Clc1ccc(-c2ncc3ccccn23)cc1 6.65%
Brc1ccc(-c2ncc3ccccn23)cc1 14.6%
COc1cc(OC)cc(-c2ncc3ccccn23)c1 29.5%
c1ccc(-c2ncc3ccccn23)cc1 12%
CCN(CC)C(=O)[C@H]1CC(CC(=O)NC(C)(C)C)C(=O)N2CCc3c([nH]c4ccccc34)[C@]12C (stereo not given in full) 6.38%
O=C(Nc1ccon1)Nc1ccc(Cl)cc1Cl 2.26%
Cc1ccc(-c2nc3ncccc3o2)cc1NC(=O)CC(C)C 4.77%
CC(NC(=O)NC1CCCCC1)C(c1cccs1)N1CCN(C)CC1 (stereo not given) 1.37%
COc1ccc(CNC(=O)Cn2cc([N+](=O)[O-])nc2C)cc1 2.29%
O=C(CN1C(=O)C2CCCCC2C1=O)N1CCN(c2ncccn2)CC1 (stereo not given) 5.06%
O=C(O)CCC(=O)N1CCN(c2ncccn2)CC1 1.98%
COc1ccc2c(C)cc(=O)sc2c1 5.61%
O=C(Nc1cccc(NC(=O)c2ccccc2)n1)c1ccccc1 8.99%
CC1CCN(CC(=O)Nc2ccc(S(=O)(=O)N3CCC(C)CC3)cc2)CC1 23%
Cc1cc(NC(=O)CN2CCCC(C)C2)no1 (stereo not given) 20.7%
Cc1cc(NC(=O)CN2CCCCCCC2)no1 18%
CCN1CCN(CC(=O)Nc2cc(C)on2)CC1 29.4%
Cc1cc(NC(=O)CN2CCCCC2)no1 22.2%
O=C(CN1CCCCC1)Nc1ccc(S(=O)(=O)NC2CCCCC2)cc1 5.84%
COc1ccc(S(=O)(=O)N2CCOCC2)cc1C(=O)N(C)CCOc1ccc(Cl)cc1 6.35%
O=C1C2C3C=CC(O3)C2C(=O)N1Cc1ccncc1 (stereo not given) 1.25%
CN(CC1COc2ccccc2O1)C(=O)c1ccc(Cl)c(S(=O)(=O)N2CCCCCC2)c1 (stereo not given) 7.88%
CC(=O)Nc1ccc(Nc2nc(-c3cc4ccccc4oc3=O)cs2)cc1 4.39%
Oc1ccc(-c2csc(Nc3ccc4c(c3)OCO4)n2)c(O)c1 10.8%
COc1ccc(-c2csc(Nc3ccc(S(=O)(=O)Nc4cc(C)on4)cc3)n2)cc1 11.9%
NS(=O)(=O)c1ccc(Nc2nc(-c3ccc4ccccc4c3)cs2)cc1 -0.69%
COc1ccc(-c2csc(Nc3ccc(S(N)(=O)=O)cc3)n2)cc1 15.2%
Cc1cc(NS(=O)(=O)c2ccc(Nc3nc(-c4ccc(C)c(C)c4)cs3)cc2)no1 12.2%
Nc1ccc(Nc2nc(-c3cc4ccccc4oc3=O)cs2)cc1 47.4%
CC(=O)Nc1ccc(-c2csc(Nc3ccc(S(N)(=O)=O)cc3)n2)cc1 -2.9%
Cc1cc(=O)[nH]c(N/N=C/c2c(C)nn(-c3ccccc3)c2Cl)n1 0.59%
CN=c1scc(-c2ccc(Cl)cc2)n1C 3.57%
CC(C(=O)OCC(=O)N1CCCCC1)N1C(=O)c2ccccc2C1=O (stereo not given) 2.6%
CC1CCN(S(=O)(=O)c2cn(CC(=O)N3CCN(C)CC3)c(=O)c3ccccc23)CC1 -14%
O=C(CSc1ccc(-c2cccc([N+](=O)[O-])c2)nn1)N1CCCCC1 9.68%
CC(C)(C)S(=O)(=O)N1C[C@H]2CC/C=C\C/C(c3ccccc3)=C\2[C@@H]1CCO 2.11%
CC(C)c1ccc(NC(=O)COC(=O)C2CCCCC2)cc1 1.49%
O=C(NC1CCN(C(=O)N2c3ccccc3Sc3ccccc32)CC1)c1ccco1 1.56%
O=C(NC1CCN(C(=O)N2c3ccccc3Sc3ccccc32)CC1)c1ccccc1Cl 23.6%
CC1C(=O)C(C)C(c2cc(Cl)ccc2O)NC1c1cc(Cl)ccc1O (stereo not given) 6.05%
CCC[C@H]1CN(c2ccccc2)C(=O)[C@@H]1CC(=O)Nc1ccc(Br)cc1 13.1%
COC(=O)CSc1nnc2n(-c3ccc(OC)cc3)c(=O)c3c4c(sc3n12)CCCCC4 7.39%
COc1ccccc1-n1c(=O)c2c3c(sc2n2c(SC(C)C)nnc12)CCC3 14.9%
CCSc1nnc2n(-c3ccc(OC)cc3)c(=O)c3c4c(sc3n12)CCCC4 -3.51%
COc1ccccc1-n1c(=O)c2c3c(sc2n2c(SC)nnc12)CCC3 11.3%
O=C(OCC(=O)N1CCc2ccccc21)c1ccncc1 3.21%
CCC(CC)CN1CCC(CN2CCNC(=O)C2=O)CC1 0.28%
COc1ccc(NC(=O)c2cc3ccccc3oc2=O)cc1 20.1%
COc1cccc2cc(C(C)=O)c(=O)oc12 -3.65%
O=C(Oc1ccccc1)c1cc2ccccc2oc1=O -4.44%
COc1ccc(NC(=O)c2cc3cc(OC)ccc3oc2=O)cc1 7.32%
COc1cccc2cc(C(=O)Oc3ccccc3)c(=O)oc12 15.6%
COc1cc(C(C)=O)ccc1OC(=O)c1cc2cccc(OC)c2oc1=O 2.6%
CCOc1ccccc1OC(=O)c1cc2ccccc2oc1=O 9.21%
CC(=O)Nc1ccc(OC(=O)c2cc3cc(Br)ccc3oc2=O)cc1 10.4%
